In PubChem BioAssay AID1850 (Southern Research Specialized Biocontainment Screening …, 2009):
Values joined by “and” are separate entries in the source; they are usually repeats but may differ in a detail not shown here. Equal entries are not always repeated. About 1,000 (0.32%) of roughly 310,000 compounds were called active. No rule for the calls is given here. A selection follows. Results with a measured potency or affinity are listed apart.

test: Inhibition of PhoP regulon, Salmonella typhi GFP reporter cells, confirmation, 4 h (AID 1850); details: Salmonella Typhi PhoP-promoter GFP reporter, fluorescence, at 50 µM, stronger effect = higher value;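 also: 0% = induced wells with vehicle and 100% = uninduced wells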

SMILES | inhibition
Oc1ccccc1Nc1nc(NCc2ccccc2)c2ccccc2n1 | 2.95% (inactive)
CSc1nc(NCc2ccco2)c2ccccc2n1 | 3.85% (inactive)
Cc1cccc(Nc2nc(N)c([N+](=O)[O-])c(NCc3ccco3)n2)c1 | -6.31% (inactive)
COc1ccc(OC)c(Nc2nc(NCc3ccco3)c3ccccc3n2)c1 | -4.32% (inactive)
Cc1cccc(Nc2nc(NCc3ccco3)nc(N)c2[N+](=O)[O-])c1 | -3.95% (inactive)
COc1cccc(-c2nc(NCc3ccco3)c3ccccc3n2)c1O | -5.74% (inactive)
Cc1ccccc1Nc1nc(NCc2ccco2)c2ccccc2n1 | -14.1% (inactive)
Fc1ccccc1-c1nc(NCc2ccco2)c2ccccc2n1 | -5.43% (inactive)
COc1ccccc1-c1c(C)nn2c(N3CCC4(CC3)OCCO4)cc(C)nc12 | -2.41% (inactive)
O=C(COC(=O)C1CC(=O)N(c2nc(-c3ccccc3)cs2)C1)c1ccccc1 (configuration not stated) | -9.24% (inactive)
CC(=O)NC(Cc1ccc(N(CCCl)CCCl)cc1)C(=O)NCC(=O)NCC(=O)O (configuration not stated) | 6.1% (inactive)
Cc1nn(CCCC(=O)NCCCN2CCN(C)CC2)c(=O)c2c1sc1ccccc12 | 11.5% (inactive)
Cc1ccc(S(=O)(=O)NCCC(=O)OCc2ccc([N+](=O)[O-])cc2)cc1C | -4.36% (inactive)
COC(=O)c1cc2oc(C)cc2n1CC(=O)N1CCCc2ccccc21 | -6.03% (inactive)
O=C(Nc1ccn(Cc2c(F)c(F)c(F)c(F)c2F)n1)c1cccc(Cn2cc([N+](=O)[O-])cn2)c1 | -7.4% (inactive)
CCc1cccc(C)c1NC(=O)c1cccnc1 | -4.39% (inactive)
O=C1C(Cl)=C(NCCN2CCCCC2)C(=O)c2ccccc21 | -2.93% (inactive)
Nc1nc(Nc2ccccc2)nc(NCc2ccco2)c1[N+](=O)[O-] | 3.06% (inactive)
Cc1ccc(Nc2nc(NCc3ccco3)c3ccccc3n2)cc1 | 5.88% (inactive)
O=C(OCC(=O)N(Cc1ccccc1)Cc1ccccc1)c1ccccc1NCCO | -4.63% (inactive)
CSc1nc2c(c(=O)[nH]1)C(c1ccc(C(F)(F)F)cc1)CC(=O)N2 (configuration not stated) | 6.77% (inactive)
CNc1oc(-c2cccs2)nc1S(=O)(=O)c1ccccc1 | -10% (inactive)
COc1ccc(C(OCC(O)CN(C)C2CCCCC2)c2ccc(OC)cc2)cc1 (configuration not stated) | -25.4% (inactive)
O=C(N/N=C/c1ccc(-c2ccc([N+](=O)[O-])cc2)o1)C(O)c1ccccc1 (configuration not stated) | -3.63% (inactive)
Cc1ccc(NC(C)C(=O)N/N=C/c2ccc([N+](=O)[O-])s2)cc1 (configuration not stated) | -1.13% (inactive)

SMILES | inhibition
O=C(N/N=C/c1ccc([N+](=O)[O-])s1)c1cccc(Br)c1 | -0.18% (inactive)
Cc1ccc(/C=N/NC(=O)C(O)c2ccccc2)o1 (configuration not stated) | 1.91% (inactive)
Cc1cc(C(=O)N/N=C/c2ccc([N+](=O)[O-])s2)c2ccccc2n1 | 4.3% (inactive)
O=C(N/N=C/c1ccc(Cl)s1)C(O)c1ccccc1 (configuration not stated) | -6.88% (inactive)
O=C(N/N=C/c1ccc(Br)s1)c1ccccc1[N+](=O)[O-] | -8.63% (inactive)
O=C(N/N=C/c1ccc([N+](=O)[O-])s1)c1ccccc1 | 6.9% (inactive)
O=C(c1cc2ccccc2cc1O)N1CCN(c2ccc([N+](=O)[O-])cc2)CC1 | 6.8% (inactive)
O=C(NCCCSc1ccccc1)c1ccc(=O)[nH]c1 | -9.17% (inactive)
C=CCc1cc(Cl)ccc1OCCN1CC(C)OC(C)C1 (configuration not stated) | -16% (inactive)
Cn1c(-c2cccc([N+](=O)[O-])c2)cnc1NCc1ccc(C#N)cc1 | -3.32% (inactive)
CC1(C)Cc2c(sc3c2c(N)nc(=S)n3Cc2ccccc2)CO1 | -10.9% (inactive)
O=C(NCCC1=CCCCC1)c1cc(S(=O)(=O)N2CCOCC2)ccc1Cl | -3.59% (inactive)
Cc1ccc(S(=O)(=O)Nc2cc(C(=O)N3CCC4(CC3)OCCO4)ccc2N2CCCCC2)cc1 | 3.06% (inactive)
Cc1nc(SCC(=O)Nc2cc(Cl)ccc2[N+](=O)[O-])nc(C)c1C | 1.39% (inactive)
O=C(CSc1nc2ccccc2[nH]1)N1CCN(C(=O)c2ccco2)CC1 | -8.53% (inactive)
CCOc1ccc(CSC(=N)N)cc1[N+](=O)[O-] | -0.03% (inactive)
CCOc1ccc(CN=C(N)N=C(N)N)cc1Cl | 20% (inactive)
CCCOc1ccc(CSC2=NCCN2)cc1[N+](=O)[O-] | 23.3% (inactive)
CCCCOc1ccc(CSC2=NCCN2)cc1[N+](=O)[O-] | 7.52% (inactive)
COc1ccc(CSC(=N)N)cc1[N+](=O)[O-] | -11.2% (inactive)
CCCOc1ccc(CCCN=C(N)N)cc1Cl | 22.8% (inactive)
CCCCOc1ccc(CSCCN)cc1Cl | 12% (inactive)
CCOc1ccc(CSC(=N)N)cc1Cl | 20.5% (inactive)
Cc1cc(C(=O)Cn2nc(C(=O)O)c3ccccc3c2=O)c(C)n1-c1ccc(OC(F)F)cc1 | -17.2% (inactive)
CCOC(=O)c1ccc(NC(=O)N2CCOCC2)cc1 | 9.07% (inactive)

SMILES | inhibition
O=C(CCN1C(=O)C2CC=C(Cl)CC2C1=O)N1CCCCC1 (configuration not stated) | 4.62% (inactive)
O=C1c2ccccc2-c2nc3ccccc3n21 | -6.73% (inactive) and -7.55% (inactive)
CCCOc1ccc(Br)cc1CSC(=N)N | 20.4% (inactive)
CCOc1ccc(Br)cc1CSC(=N)N | -6.33% (inactive)
O=C(CN1C(=O)NC2(CCCC2)C1=O)Nc1ccc(S(=O)(=O)N2CCOCC2)cc1 | -0.54% (inactive)
Cc1cc(NCCO)c2ccccc2n1 | -12.1% (inactive)
OCCNc1nc(NCc2ccccc2)c2ccccc2n1 | -4.21% (inactive)
OCCNc1nc(Nc2ccccc2)nc(Nc2ccccc2)n1 | -3.62% (inactive)
OCCNc1nc(-c2ccccc2)nc2ccccc12 | 16% (inactive)
Cc1ccc(Nc2nc(N)c([N+](=O)[O-])c(NCCO)n2)cc1C | 13.6% (inactive)
OCCNc1nc(Nc2ccccc2Cl)nc(N2CCCC2)n1 | -6.06% (inactive)
OCCNc1nc(Nc2ccc(O)cc2)nc2ccccc12 | 1.07% (inactive)
O=C(NCCO)c1nc(NCCO)c2ccccc2n1 | -2.84% (inactive)
O=C(CSc1ccc2c(c1)OCCO2)NCc1ccccc1 | 6.58% (inactive)
CC(Sc1nnc(Nc2ccccc2)s1)C(=O)NC1CCCc2ccccc21 (configuration not stated) | 9.25% (inactive)
O=C(COc1ccc(Br)cc1)N(CCO)CCO | -3.36% (inactive)
O=P(O)(Oc1ccccc1)OC(c1ccccc1)C(F)(F)C(F)(F)F (configuration not stated) | 5.37% (inactive)
O=C(NCCNS(=O)(=O)c1ccc(Cl)cc1)c1cc(OCC(F)(F)F)ccc1OCC(F)(F)F | 0.75% (inactive)
c1coc(-c2cc(C3CCNCC3)[nH]n2)c1 | 10.6% (inactive)
CC(Oc1ccccc1)C(=O)N=C1SC2CS(=O)(=O)CC2N1Cc1ccc(F)cc1 (configuration not stated) | 2.75% (inactive)
COc1cc(C(=O)OCC(=O)NCc2ccc(F)cc2)cc(NC(=O)c2cccs2)c1OC | 12.9% (inactive)
COCCN(Cc1cc2cc3c(cc2nc1Cl)OCO3)C(=O)c1ccc(C)cc1 | -6.89% (inactive)
CCc1ccc(CN2C(=O)c3ccccc3C2C(=O)NCc2cccnc2)cc1 (configuration not stated) | -8.38% (inactive)
COc1ccc(OC)c(Nc2nc(NCCO)c3ccccc3n2)c1 | -0.87% (inactive)
OCCNc1nc(Nc2cccc(O)c2)nc2ccccc12 | -3.51% (inactive)

SMILES | inhibition
CN1N=C(C(=O)Nc2ccc3c(c2)CCC3)CCC1=O | -2.98% (inactive)
COc1cccc(COc2ncnc3sccc23)c1 | 3.57% (inactive)
O=C(O)c1oc2ccccc2c1CN1CCN(c2ccccc2)CC1 | -0.62% (inactive)
COc1ccc(OCC(=O)Nn2c(-c3cccc(OC)c3)nc3ccccc3c2=O)cc1 | -2.54% (inactive)
COCCCn1c(SCC(=O)NC2CCCC2)nnc1-c1cccs1 | 7.9% (inactive)
Nc1ccccc1C(=O)NNC(=O)C(=O)/C=C(\O)c1ccccc1 | 3.15% (inactive)
COc1ccc(/C(O)=C/C(=O)C(=O)NNC(=O)c2ccccc2)cc1 | 12.4% (inactive)
COc1ccc(-c2nnc(OC)c3ccccc23)cc1 | -2.2% (inactive)
O=C(O)C1=C[C@H](c2csc3ccccc23)C[C@H](OCc2ccc(CO)cc2)O1 | 17.9% (inactive)
NS(=O)(=O)c1ccc(CCNC(=O)C2CCCO2)cc1 (configuration not stated) | -6.93% (inactive)
CC(C)N1C(=O)/C(=C\c2nc3ccccc3c(=O)n2-c2ccccc2)c2ccccc21 | -1.3% (inactive)
Cn1c(N)c(C(C[N+](=O)[O-])c2ccccc2Cl)c(=O)n(C)c1=O (configuration not stated) | 16% (inactive)
COc1cc(C(C[N+](=O)[O-])c2c(N)n(C)c(=O)n(C)c2=O)ccc1O (configuration not stated) | -9.41% (inactive)
Cc1c(CCC(=O)NCCCn2ccnc2)c(=O)oc2c(C)c3oc4c(c3cc12)CCCC4 | 2.2% (inactive)
Cc1ccccc1S(=O)(=O)Cc1ccc(C(=O)O)o1 | -5.44% (inactive)
Cn1c(NC2CCCCC2)cc(=O)n(C)c1=O | -41.1% (inactive)
Cc1cc(C)cc(Nc2cc(=O)n(C3CCCCC3)c(=O)[nH]2)c1 | 3.88% (inactive)
O=C(O)c1ccccc1NCc1cccs1 | -6.17% (inactive)
O=C(NNc1c2ccccc2nc2ccccc12)c1ccccc1Cl | 5.14% (inactive)
Cc1cc(C(=O)Cn2nc(C(=O)O)c3ccccc3c2=O)c(C)n1CC(F)(F)F | -16% (inactive)
O=C(NNC(=O)C1CC=CCC1)c1cccc(Br)c1 (configuration not stated) | 5.92% (inactive)
CCOc1cc(CN2CCc3c([nH]c4ccccc34)C2)ccc1OC | -1.33% (inactive)
